# Measured values as given in PubChem BioAssay (NCATS).
# “And” between values parts separate entries of the source, which are not always exact repeats. Identical values can stand only once. Records with an inconclusive call do not appear. Where a call stands in place of a potency, no number is given. Unmarked numbers belong to inactive results. The source made the active and inactive calls. The call rests on the fitted dose curve; in most records, active means well fitted curve in the direction sought with a large enough effect; inconclusive means small, poorly fitted or top-dose-only effect, or another doubt; inactive means no such curve, though single readings can be large; an effect the other way counts as inactive or inconclusive.
# Legend:
# MKL-1 = assay: qHTS assay to identify novel small-molecules to repurpose for Merkel cell carcinoma treatment (AID 1296009); settings: MCC and control cell lines, CellTiter-Glo viability, 72 h; series mostly up to 46 µM; further: nearly all actives have a fitted effect of over 60% in size; further: potency means the concentration at half of the fitted maximal effect
# Summary of the method: (§1)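 Cell viability measured by CellTiter-Glo following 72 hr compound treatment at 37 degree celsius, with NPC and MIPE libraries tested in 8- and 11-point concentration series.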
# MKL-2 = assay: as above; settings: MCC and control cell lines, CellTiter-Glo viability, 72 h; series mostly up to 46 µM
# Summary of the method: as §1
# UISO = assay: as above; settings: MCC and control cell lines, CellTiter-Glo viability, 72 h; series mostly up to 46 µM
# Summary of the method: as §1
# WaGa = assay: as above; settings: MCC and control cell lines, CellTiter-Glo viability, 72 h; series mostly up to 46 µM
# Summary of the method: as §1
# NIH3T3 = assay: as above; settings: MCC and control cell lines, CellTiter-Glo viability, 72 h; at 44.8 µM (top of the series) unless noted
# Summary of the method: as §1
# [1] = qHTS assay to identify inhibitors of the type 1 interferon - major histocompatibility complex class I in skeletal muscle: Counter screen cell viability and HiBit confirmation (AID 1347412); settings: iHSKM muscle cells + IFN-b, HiBiT or CellTiter-Glo, 24 h; for activity change, negative = inhibition: at 45.9 µM (top of the series); further: potency means the concentration at half of the fitted maximal effect; on all read-outs here: nearly all actives have a fitted effect of over 60% in size
# Summary of the method: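 HLA-B*08:01–HiBiT knock-in immortalized human myoblasts (C25cl48) stimulated with 4.0 ng/ml human IFN-beta and dosed with compound in a 12-point 1:3 titration (top final 46 uM). After 24 hrs at 37 C, HiBiT lytic luminescence or CellTiter Glo ATP read out.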
# C33A = assay: Primary qHTS to identify gynecologic anti-cancer compounds using libraries of approved drugs and bioactive compounds (AID 1345084); settings: Gynecologic cancer cell panel viability, ATPlite luminescence, 48 h; series mostly up to 57.5 µM; further: nearly all actives have a fitted effect of over 55% in size
# Summary of the method: (§2)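 Cell viability after 48 h drug treatment, ATPlite luminescence readout; five doses.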
# CAOV3 = assay: as above; settings: Gynecologic cancer cell panel viability, ATPlite luminescence, 48 h; series mostly up to 57.5 µM
# Summary of the method: as §2
# CASKI = assay: as above; settings: Gynecologic cancer cell panel viability, ATPlite luminescence, 48 h; series mostly up to 57.5 µM
# Summary of the method: as §2
# Es-2 = assay: as above; settings: Gynecologic cancer cell panel viability, ATPlite luminescence, 48 h; series mostly up to 57.5 µM
# Summary of the method: as §2
# HeLa = assay: as above; settings: Gynecologic cancer cell panel viability, ATPlite luminescence, 48 h; series mostly up to 57.5 µM
# Summary of the method: as §2
# Hek293T = assay: as above; settings: Gynecologic cancer cell panel viability, ATPlite luminescence, 48 h, control line for the selectivity index; series mostly up to 57.5 µM
# Summary of the method: as §2
# JEG-3 = assay: as above; settings: Gynecologic cancer cell panel viability, ATPlite luminescence, 48 h; series mostly up to 57.5 µM
# Summary of the method: as §2
# OV90 = assay: as above; settings: Gynecologic cancer cell panel viability, ATPlite luminescence, 48 h; series mostly up to 57.5 µM
# Summary of the method: as §2
# PA-1 = assay: as above; settings: Gynecologic cancer cell panel viability, ATPlite luminescence, 48 h; series mostly up to 57.5 µM
# Summary of the method: as §2
# SKOV3 = assay: as above; settings: Gynecologic cancer cell panel viability, ATPlite luminescence, 48 h; series mostly up to 57.5 µM
# Summary of the method: as §2
# Tov-21-G = assay: as above; settings: Gynecologic cancer cell panel viability, ATPlite luminescence, 48 h; series mostly up to 57.5 µM
# Summary of the method: as §2
# Tov112D = assay: as above; settings: Gynecologic cancer cell panel viability, ATPlite luminescence, 48 h; series mostly up to 57.5 µM
# Summary of the method: as §2
# [2] = Drug repurposing screens with cells derived from glioblastoma tumor samples (AID 1345199); settings: GBM patient neurospheres viability, ATP luminescence, 48 h; further: nearly all actives have a fitted effect of over 40% in size; further: potency means the concentration at half of the fitted maximal effect
# Summary of the method: (§3)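 Primary testing used CD133+ neurospheres from four GBM patients, seven concentrations, 48 h exposure and ATP-based viability; confirmation added three slower-growing patient lines.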
# astro = assay: as above; settings: viability, ATP luminescence, 48 h; series mostly up to 45.9 µM
# Summary of the method: as §3
# [3] = at 45.9 µM (top of the series), tumour line B
# [4] = at 45.9 µM (top of the series), tumour line D
# [5] = at 46 µM (top of the series), tumour line A
# [6] = at 46.1 µM (top of the series), tumour line C
smiles,measurement,setting,value
Cc1[nH]c(C=C2C(=O)Nc3ccc(S(=O)(=O)Cc4c(Cl)cccc4Cl)cc32)c(C)c1C(=O)N1CCC[C@H]1CN1CCCC1,Potency,MKL-1,18.7 µM (active)
same,Potency,MKL-2,3.72 µM (active)
same,Potency,UISO,inactive
Nc1ncnc2ccccc12,Potency,MKL-1,inactive
same,Potency,MKL-2,inactive
same,Potency,UISO,inactive
same,Potency,WaGa,inactive
C[C@H](NC(=O)C(=O)Nc1ccccc1C(C)(C)C)C(=O)N[C@@H](CC(=O)O)C(=O)COc1c(F)c(F)cc(F)c1F,Potency,MKL-1,20.9 µM (active)
same,Potency,MKL-2,16.6 µM (active)
same,outcome,NIH3T3,inactive
same,"activity change, negative = inhibition",[1]; HiBiT,-0.932%
same,"activity change, negative = inhibition",[1]; Viability,0.0107%
Cc1cc(OCCCc2c(C(=O)O)n(Cc3cccnc3)c3c(-c4c(COc5ccc(N6CCN([S+](C)(=O)[O-])CC6)cc5)nn(C)c4C)cccc23)cc(C)c1Cl,Potency,MKL-1,inactive
same,Potency,MKL-2,inactive
same,Potency,UISO,inactive
same,Potency,WaGa,inactive
CC=CC(=O)N(CC)c1ccccc1C,Potency,MKL-1,inactive
same,Potency,MKL-2,inactive
same,Potency,UISO,inactive
COc1ccc(Cc2ccc(NC(N)=O)cc2)cc1-c1cccc(Cl)c1,Potency,MKL-1,inactive
same,Potency,MKL-2,inactive
same,Potency,UISO,inactive
same,Potency,WaGa,inactive
same,Potency,C33A,inactive
same,Potency,CAOV3,inactive
same,Potency,CASKI,inactive
same,Potency,Es-2,inactive
same,Potency,HeLa,inactive
same,Potency,Hek293T,inactive
same,Potency,JEG-3,inactive
same,Potency,OV90,inactive
same,Potency,PA-1,inactive
same,Potency,SKOV3,inactive
same,Potency,Tov-21-G,inactive
same,Potency,Tov112D,inactive
NC(=O)[C@@H](CCC(F)(F)F)N(Cc1ccc(-c2ncon2)cc1F)S(=O)(=O)c1ccc(Cl)cc1,Potency,MKL-1,inactive
same,Potency,MKL-2,inactive
same,Potency,UISO,inactive
same,Potency,WaGa,inactive
CC(=O)c1ccc(S(=O)(=O)NC(=O)NC2CCCCC2)cc1,Potency,MKL-1,inactive
same,Potency,MKL-2,inactive
same,Potency,UISO,inactive
same,Potency,WaGa,inactive
same,Potency,C33A,inactive
same,Potency,CAOV3,inactive
same,Potency,CASKI,inactive
same,Potency,Es-2,inactive
same,Potency,HeLa,inactive
same,Potency,Hek293T,inactive
same,Potency,JEG-3,inactive
same,Potency,OV90,inactive
same,Potency,PA-1,inactive
same,Potency,SKOV3,inactive
same,Potency,Tov-21-G,inactive
same,Potency,Tov112D,inactive
same,"activity, negative = cell killing",[2]; [3],-1.16%
same,"activity, negative = cell killing",[2]; [4],0.333%
same,"activity, negative = cell killing",[2]; [5],-21.5%
same,"activity, negative = cell killing",[2]; [6],-21%
same,Potency,astro,inactive
CC(C)(C)c1ccc(C(O)CCCN2CCC(C(O)(c3ccccc3)c3ccccc3)CC2)cc1 (stereo not drawn),Potency,MKL-1,inactive
same,Potency,MKL-2,inactive
same,Potency,UISO,inactive
same,Potency,WaGa,inactive
same,Potency,C33A,inactive
same,Potency,CAOV3,inactive
same,Potency,CASKI,inactive
same,Potency,Es-2,inactive
same,Potency,HeLa,inactive
same,Potency,Hek293T,inactive
same,Potency,JEG-3,inactive
same,Potency,OV90,inactive
same,Potency,PA-1,inactive
same,Potency,SKOV3,inactive
same,Potency,Tov-21-G,inactive
same,Potency,Tov112D,inactive
same,"activity, negative = cell killing",[2]; [6],-2.38%
same,Potency,[2]; tumour line A,5.01 µM (active)
same,Potency,[2]; tumour line B,11.2 µM (active)
same,Potency,[2]; tumour line D,10 µM (active)
same,Potency,astro,35.5 µM (active) and 20 µM (active)
same,Potency,[1]; Viability,22.2 µM (active)
Nc1ncnc2c1ncn2[C@@H]1O[C@@H](CO)[C@H](O)[C@H]1O,Potency,MKL-1,inactive
same,Potency,MKL-2,inactive
same,Potency,UISO,inactive
same,Potency,WaGa,inactive
COc1ccc(-n2c(C)c([N+](=O)[O-])c3ccc(O)cc32)cc1,Potency,MKL-1,inactive
same,Potency,MKL-2,inactive
same,Potency,UISO,inactive
same,Potency,WaGa,inactive
CC(=O)CCCCn1c(=O)c2c(ncn2C)n(C)c1=O,Potency,MKL-1,inactive
same,Potency,MKL-2,inactive
same,Potency,UISO,inactive
same,Potency,WaGa,inactive
same,Potency,C33A,inactive
same,Potency,CAOV3,inactive
same,Potency,CASKI,inactive
same,Potency,Es-2,inactive
same,Potency,HeLa,inactive
same,Potency,Hek293T,inactive
same,Potency,JEG-3,inactive
same,Potency,OV90,inactive
same,Potency,PA-1,inactive
same,Potency,SKOV3,inactive
same,Potency,Tov-21-G,inactive
same,Potency,Tov112D,inactive
same,"activity, negative = cell killing","[2]; at 20 µM (top of the series), tumour line C",-6.47%
same,"activity, negative = cell killing","[2]; at 21.2 µM (top of the series), tumour line B",0.116%
same,"activity, negative = cell killing","[2]; at 21.2 µM (top of the series), tumour line D",1.87%
same,"activity, negative = cell killing","[2]; at 21.3 µM (top of the series), tumour line A",-23.5%
same,Potency,astro,inactive
O=C(O)Cc1cccc2ccccc12,Potency,MKL-1,inactive
same,Potency,MKL-2,inactive
same,Potency,UISO,inactive
same,Potency,WaGa,inactive
same,Potency,C33A,inactive
same,Potency,CAOV3,inactive
same,Potency,CASKI,inactive
same,Potency,Es-2,inactive
same,Potency,HeLa,inactive
same,Potency,Hek293T,inactive
same,Potency,JEG-3,inactive
same,Potency,OV90,inactive
same,Potency,PA-1,inactive
same,Potency,SKOV3,inactive
same,Potency,Tov-21-G,inactive
same,Potency,Tov112D,inactive
same,"activity, negative = cell killing",[2]; [3],-11.6%
same,"activity, negative = cell killing",[2]; [4],18.7%
same,"activity, negative = cell killing",[2]; [5],-19.6%
same,"activity, negative = cell killing",[2]; [6],-6.29%
same,"activity, negative = cell killing","[2]; at 91.6 µM (top of the series), tumour line A",-29.8%
same,"activity, negative = cell killing","[2]; at 91.6 µM (top of the series), tumour line B",9.54%
same,"activity, negative = cell killing","[2]; at 91.6 µM (top of the series), tumour line D",-15.1%
same,"activity, negative = cell killing","[2]; at 99.2 µM (top of the series), tumour line C",10.5%
same,Potency,astro,inactive
C[C@@H]1CCN(C(=O)CC#N)C[C@H]1N(C)c1ncnc2[nH]ccc12,Potency,MKL-1,inactive
same,Potency,MKL-2,inactive
same,Potency,UISO,inactive
same,Potency,WaGa,inactive
COc1ccc(-c2coc3cc(O)ccc3c2=O)cc1,Potency,MKL-1,inactive
same,Potency,MKL-2,inactive
same,Potency,UISO,inactive
same,Potency,WaGa,inactive
Clc1ccc(-c2nc3sccn3c2C=NOCc2ccc(Cl)c(Cl)c2)cc1,Potency,MKL-1,inactive
same,Potency,MKL-2,inactive
same,Potency,UISO,inactive
same,Potency,WaGa,inactive
O=C1Nc2ccc(Cl)cc2C(C#CC2CC2)(C(F)(F)F)O1 (stereo not drawn),Potency,MKL-1,inactive
same,Potency,MKL-2,inactive
same,Potency,UISO,inactive
same,Potency,WaGa,inactive
C[C@@H](O)[C@H]1C(=O)N2C(C(=O)O)=C(S[C@@H]3CN[C@H](C(=O)N(C)C)C3)[C@H](C)[C@H]12,Potency,MKL-1,inactive
same,Potency,MKL-2,inactive
same,Potency,UISO,inactive
same,Potency,WaGa,inactive
same,Potency,C33A,inactive
same,Potency,CAOV3,inactive
same,Potency,CASKI,inactive
same,Potency,Es-2,inactive
same,Potency,HeLa,inactive
same,Potency,Hek293T,inactive
same,Potency,JEG-3,inactive
same,Potency,OV90,inactive
same,Potency,PA-1,inactive
same,Potency,SKOV3,inactive
same,Potency,Tov-21-G,inactive
same,Potency,Tov112D,inactive
same,"activity, negative = cell killing",[2]; [3],-4.52%
same,"activity, negative = cell killing",[2]; [4],4.08%
same,"activity, negative = cell killing",[2]; [5],-23.7%
same,"activity, negative = cell killing",[2]; [6],-22.4%
same,Potency,astro,inactive
